{"source": "PubChem BioAssay AID463173", "about": "(ICCB-Longwood Screening Facility, Harvard Medical School, 2010)", "note": "In all, about 52,000 compounds went through this assay and about 4,300 (8.3%) were called active. Cut-off read from the data, not from the text of the source: active = survival mostly below about 52% (no sharp cut-off); inactive = mostly above about 56%. Many of the other results were omitted from the sample, so actives are more common in it than they were.", "data": [{"system": "DeltatarO mutant", "test": "S. aureus survival, RN4220 and DeltatarO strains – OD600, teichoic acid synthesis inhibitors, primary screen (AID 463173)", "details": "S. aureus RN4220 wild type/DeltatarO growth, OD600, 18 h, active compounds read low, screened at 18.75 µg/mL (by protocol)", "values": [{"smiles": "Cc1c(NS(=O)(=O)c2cccc(C(=O)O)c2)c(=O)n(-c2ccccc2)n1C", "survival": "67% (inactive)"}, {"smiles": "COc1ccccc1NC(=O)CSc1nc2ccccc2c2nc(-c3ccccc3)nn12", "survival": "90% (inactive)"}, {"smiles": "Cc1ccc(NC(=O)C(Cc2ccccc2)n2cccc2)cc1C", "note": "(stereo not drawn)", "survival": "28% (active)"}, {"smiles": "O=S(=O)(Nc1ccc(-c2ccc(N3CCCC3)nn2)cc1)c1ccc(Br)cc1", "survival": "94% (inactive)"}, {"smiles": "CCS(=O)(=O)N1CCc2cc(C(=O)Nc3cccc(Cl)c3C)ccc21", "survival": "86% (inactive)"}, {"smiles": "CC(C)Sc1oc(-c2cccs2)nc1S(=O)(=O)c1ccc(Cl)cc1", "survival": "66% (inactive)"}, {"smiles": "CCc1ccc(NC(=O)CSc2ccc3nnc(CCNS(=O)(=O)c4ccc(OC)cc4)n3n2)cc1", "survival": "81% (inactive)"}, {"smiles": "CCOc1ccc(C(=O)/C=C/c2cn(CC(O)CN3CCCCCC3)c3ccccc23)cc1", "note": "(stereo not drawn)", "survival": "1% (active)"}, {"smiles": "COCCCNC(=O)CSc1nc2cc3c(cc2c(=O)n1CCCC(=O)NCc1ccc(OC)cc1)OCO3", "survival": "83% (inactive)"}, {"smiles": "CC(=O)N1CCCC1c1nc2ccccc2n1Cc1ccccc1F", "note": "(stereo not drawn)", "survival": "61% (inactive)"}, {"smiles": "COC(=O)c1ccc(OCC2c3cc(OC)c(OC)cc3CCN2C(=O)COc2ccc(Cl)cc2)cc1", "note": "(stereo not drawn)", "survival": "78% (inactive)"}, {"smiles": "CC(C(=O)NCc1ccco1)N1CCN(C)CC1", "note": "(stereo not drawn)", "survival": "95% (inactive)"}, {"smiles": "Cc1ccc2oc3c(c(=O)c2c1)C(c1ccc(OCC(N)=O)cc1)N(Cc1ccc2c(c1)OCO2)C3=O", "note": "(stereo not drawn)", "survival": "93% (inactive)"}, {"smiles": "CCC(C)c1ccccc1OCC(=O)Nc1ccc(S(=O)(=O)Nc2cc(C)on2)cc1", "note": "(stereo not drawn)", "survival": "80% (inactive)"}, {"smiles": "COc1cc(C2CC(=O)N(c3ccc(C)c(Cl)c3)C3=C2C(=O)OC3)cc(OC)c1OC", "note": "(stereo not drawn)", "survival": "72% (inactive)"}, {"smiles": "Cc1cccc(OCC(=O)Nc2cccc(OCc3cc(=O)n4cccc(C)c4n3)c2)c1", "survival": "109% (inactive)"}, {"smiles": "COc1ccccc1N(CC(=O)NCCSc1ccccc1)S(=O)(=O)c1ccc(C)cc1", "survival": "62% (inactive)"}, {"smiles": "CCCCc1c(C(=O)O)cccc1C(=O)O", "survival": "103% (inactive)"}, {"smiles": "Cc1c(Cl)cccc1N1C(N)=C(C#N)C(c2cc(CN3CCOCC3)cs2)C2=C1CCCC2=O", "note": "(stereo not drawn)", "survival": "128% (inactive)"}, {"smiles": "Cn1c(=O)c2cc(C(=O)NCCCN3CCN(c4ccc(F)cc4)CC3)sc2c2ccccc21", "survival": "70% (inactive)"}, {"smiles": "COc1cc(C2Nc3c(C)cc(C)cc3-c3cc(C)nn32)cc(OC)c1O", "note": "(stereo not drawn)", "survival": "131% (inactive)"}, {"smiles": "Cc1ccc(-c2cc(C(=O)N(Cc3ccc(C(C)(C)C)cc3)Cc3ccco3)no2)cc1", "survival": "113% (inactive)"}, {"smiles": "Cc1ccc(OCC(=O)Nc2nnc(S(=O)(=O)N3c4ccccc4CC3C)s2)cc1", "note": "(stereo not drawn)", "survival": "34% (active)"}, {"smiles": "COc1ccc(S(=O)(=O)N2CCC(Oc3ccc(-n4cnnn4)cc3)CC2)cc1", "survival": "90% (inactive)"}, {"smiles": "O=C(NCc1ccc(F)cc1)c1ccc2c(O)c(S(=O)(=O)c3ccccc3)c(=O)[nH]c2c1", "survival": "66% (inactive)"}, {"smiles": "Cc1ccc(C)c(N2CCN(C(=O)Cn3cnc4sc(C)c(S(=O)(=O)N5CCN(c6ncccn6)CC5)c4c3=O)CC2)c1", "survival": "67% (inactive)"}, {"smiles": "CCOC(=O)c1cc2c(=O)n3ccccc3nc2n(C(C)C)c1=NC(=O)c1cc2ccccc2o1", "survival": "25% (active)"}, {"smiles": "COc1cccc(CN2C(=O)c3ccccc3Sc3ccc(C(=O)N(C)Cc4ccccc4)cc32)c1", "survival": "79% (inactive)"}, {"smiles": "CCOc1ccccc1NC(=O)N(Cc1ccc(C)o1)C1CCN(C(C)=O)CC1", "survival": "101% (inactive)"}, {"smiles": "Cn1c(SCC(=O)N2CCCc3ccccc32)nnc1-c1ccccc1N", "survival": "92% (inactive)"}, {"smiles": "CCOc1ccc(CNC(=O)c2cc3c(=O)n(Cc4cccs4)ccc3nc2C)cc1", "survival": "112% (inactive)"}, {"smiles": "COc1ccccc1OCCn1c(COc2cc(C)ccc2C)nc2ccccc21", "survival": "61% (inactive)"}, {"smiles": "COc1ccc(OC)c(Nc2nc3ccccc3nc2-n2nc(C)cc2C)c1", "survival": "16% (active)"}, {"smiles": "COc1ccccc1-c1noc(-c2ccc(N3CCOCC3)c([N+](=O)[O-])c2)n1", "survival": "100% (inactive)"}, {"smiles": "O=C(c1ccc(-n2cnnn2)cc1)N(C1CCCCC1)C1CCCCC1", "survival": "93% (inactive)"}, {"smiles": "CC(=O)Nc1nonc1-c1nnc(SCc2ccccc2F)n1C", "survival": "46% (inactive)"}, {"smiles": "CC(C)(C)c1ccc(CN(Cc2ccco2)c2cnc(S(C)(=O)=O)nc2C(=O)Nc2ccc(F)cc2)cc1", "survival": "102% (inactive)"}, {"smiles": "Cc1ccc(OCC(=O)Nc2nnc(S(=O)(=O)N3CCc4ccccc43)s2)cc1", "survival": "13% (active)"}, {"smiles": "CCOc1ccc(Nc2nc(C)c(NC(=O)c3cccc(OC)c3)c(Nc3ccc(OCC)cc3)n2)cc1", "survival": "112% (inactive)"}, {"smiles": "COc1cc(-c2nc3nc[nH]n3c2Nc2ccc(C(C)C)cc2)ccc1O", "survival": "70% (inactive)"}, {"smiles": "O=C(CCS(=O)(=O)c1cc2c(cc1Cl)NC(=O)CO2)NCc1ccccc1", "survival": "106% (inactive)"}, {"smiles": "O=C(O)c1cccc(N=NN2CCOCC2)c1", "survival": "80% (inactive)"}, {"smiles": "CCCNC(=O)N1CCc2cc(OC)c(OC)cc2C1c1cc2cc3c(cc2[nH]c1=O)OCO3", "note": "(stereo not drawn)", "survival": "91% (inactive)"}, {"smiles": "Cc1c(Cl)cccc1NC(=O)CN1C(=O)COc2ccc(S(=O)(=O)Nc3ccccc3)cc21", "survival": "60% (inactive)"}, {"smiles": "Cc1ccc2nc3c(cc(C#N)c(=O)n3-c3nnc(SCc4ccc(F)cc4)s3)c(=O)n2c1", "survival": "72% (inactive)"}, {"smiles": "COc1ccc(C(=O)Nc2ccccc2C(=O)Nc2ccccn2)cc1", "survival": "94% (inactive)"}, {"smiles": "COc1ccc(CNC(=O)c2ccc(NC(=O)N3CCSc4ncccc43)cc2)cc1", "survival": "84% (inactive)"}, {"smiles": "Cc1cccc(N(C)S(=O)(=O)c2nnc(NC(=O)c3cccs3)s2)c1", "survival": "26% (active)"}, {"smiles": "CN1C(C(=O)Nc2ccc(OC(F)(F)F)cc2)=CC(c2cccs2)=NS1(=O)=O", "survival": "31% (active)"}, {"smiles": "CCOC(=O)N1CCN(C(=O)CN(c2cccc(Cl)c2C)S(=O)(=O)c2ccc(C)cc2)CC1", "survival": "119% (inactive)"}, {"smiles": "COC(=O)c1sc(N2C(=O)c3oc4cc(C)c(C)cc4c(=O)c3C2c2ccccc2F)nc1C", "note": "(stereo not drawn)", "survival": "70% (inactive)"}, {"smiles": "COc1ccc(OCC(=O)Nc2nnc(S(=O)(=O)N3CCc4ccccc43)s2)cc1", "survival": "70% (inactive)"}, {"smiles": "O=C(CCCn1c(=O)c2cccn2c2ccc(F)cc21)NCc1ccc(Cl)cc1", "survival": "38% (active)"}, {"smiles": "COc1ccc(CNCCSc2nnnn2-c2ccccc2)c(OC)c1", "survival": "49% (inactive)"}, {"smiles": "Cc1cccc(N2C(=O)C3C(C(=O)NC4CC4)C4C=CC3(O4)C2C(=O)NC2CCCC2)c1", "note": "(stereo not drawn)", "survival": "75% (inactive)"}, {"smiles": "Cc1ccc(-n2nc(CO)c(C(=O)NCc3cccs3)n2)cc1C", "survival": "39% (active)"}, {"smiles": "O=C(CSc1nnc(-c2ccc(F)cc2)o1)N1CCCc2ccccc21", "survival": "72% (inactive)"}, {"smiles": "Nc1c(C(=O)Nc2cccc(Cl)c2)sc2nc3c(cc12)CN(Cc1ccccc1)CC3", "survival": "69% (inactive)"}, {"smiles": "CCOc1ccc2nc(SCC(=O)N(C)C3CCCCC3)c(C#N)cc2c1", "survival": "89% (inactive)"}, {"smiles": "CC1CN(C(=O)CCC(=O)NCc2cccc(Cl)c2)c2ccccc2S1", "note": "(stereo not drawn)", "survival": "100% (inactive)"}, {"smiles": "CCOc1cc(Cl)c(S(=O)(=O)n2cc(C)nc2CC)cc1Cl", "survival": "3% (active)"}, {"smiles": "CCCCOc1ccc(C(C)NC(=O)c2cccc(Nc3nc4ccccc4n4nnnc34)c2)cc1", "note": "(stereo not drawn)", "survival": "67% (inactive)"}, {"smiles": "COc1ccc(Cn2c(C(=O)O)c(CNCCc3ccccc3Cl)c3ccc(C)cc32)cc1", "survival": "80% (inactive)"}, {"smiles": "CCc1nnc2c3ccccc3nc(Nc3ccc(C(C)=O)cc3)n12", "survival": "78% (inactive)"}, {"smiles": "CC(=O)Nc1ccc(-n2cc3c(c2-c2ccc(C)cc2)c(=O)n(C)c(=O)n3C)cc1", "survival": "92% (inactive)"}, {"smiles": "COc1ccc(CCNc2nc(SCc3cccc(Cl)c3)nc3ccccc23)cc1OC", "survival": "94% (inactive)"}, {"smiles": "Cc1oc(-c2ccc(Cl)cc2)nc1CN1CCCC(C(=O)NCCc2ccccc2)C1", "note": "(stereo not drawn)", "survival": "44% (active)"}, {"smiles": "Cc1ccc(N(CC(C)C)S(=O)(=O)c2nnc(NC(=O)C(C)C)s2)cc1", "survival": "72% (inactive)"}, {"smiles": "Cc1ccc(NC(=O)Nc2cn(C)c(=O)c3ccccc23)c(Cl)c1", "survival": "89% (inactive)"}, {"smiles": "COC(=O)Cc1c(C)c2cc3c(c(C)c2oc1=O)OCN(CCc1ccc(F)cc1)C3", "survival": "44% (inactive)"}, {"smiles": "CSc1ccc(CCNC(=O)c2csc3c2CCCCC3)cc1", "survival": "63% (inactive)"}, {"smiles": "COC(=O)c1cc2oc3ccccc3c2n1Cc1ccc(C)cc1", "survival": "93% (inactive)"}, {"smiles": "CCC(=O)Nc1nnc(S(=O)(=O)N2CCc3ccccc32)s1", "survival": "76% (inactive)"}, {"smiles": "CCC(Nc1ccc(-c2nc(-c3ccco3)no2)cc1[N+](=O)[O-])c1ccccc1", "note": "(stereo not drawn)", "survival": "53% (inactive)"}, {"smiles": "CCOC(=O)c1c(C)oc2ncnc(Nc3cccc(C(F)(F)F)c3)c12", "survival": "105% (inactive)"}, {"smiles": "CC(C)Sc1ncc(Cl)c(C(=O)Nc2c(C(=O)Nc3ccccc3)oc3ccccc23)n1", "survival": "61% (inactive)"}, {"smiles": "S=C(Nc1ccccc1)N1CCOCC1", "survival": "89% (inactive)"}, {"smiles": "CCOC(=O)c1c(NC(=O)C2c3ccccc3Oc3ccccc32)sc2c1CCC(CC)C2", "note": "(stereo not drawn)", "survival": "52% (inactive)"}, {"smiles": "Cc1ccc(N(C)C(=O)Cn2nc(Cc3ccncc3)c3ccccc3c2=O)cc1C", "survival": "84% (inactive)"}, {"smiles": "COc1ccc2oc(-c3ccc(C)c(NC(=O)COc4cc(C)cc(C)c4)c3)nc2c1", "survival": "43% (active)"}, {"smiles": "Cc1cccc(C)c1OCc1nc2c3cnn(-c4ccccc4F)c3ncn2n1", "survival": "109% (inactive)"}, {"smiles": "O=C(c1ccco1)c1cn(CCOc2ccc(F)cc2)c2ccccc12", "survival": "99% (inactive)"}, {"smiles": "Cc1cc(NC(=O)C2CCN(S(=O)(=O)c3ccc(Br)s3)CC2)ccc1Br", "survival": "79% (inactive)"}, {"smiles": "COc1ccc(C(=O)NCC(c2ccc(N(C)C)cc2)N2CCc3ccccc32)cc1", "note": "(stereo not drawn)", "survival": "118% (inactive)"}, {"smiles": "COc1ccc(CCC(=O)NCc2ccc3c(c2)CCN3C(=O)c2cccc(C)c2)cc1", "survival": "76% (inactive)"}, {"smiles": "COc1cc(-c2nc(-c3ccccc3)c(-c3ccc(Br)cc3)[nH]2)cc(OC)c1O", "survival": "0% (active)"}, {"smiles": "COc1ccc(NS(=O)(=O)c2ccc3[nH]c4c(c3c2)CCCCC4)cc1", "survival": "117% (inactive)"}, {"smiles": "Cc1ccccc1OCC(=O)Nc1nnc(S(=O)(=O)N2CCCC2)s1", "survival": "42% (active)"}, {"smiles": "COc1ccc(C(=O)N2CCC(c3ccncc3)CC2)cc1OC", "survival": "-5% (active)"}, {"smiles": "CC(C)(C)OC(=O)N1CCC(c2c(C(=O)NCc3ccc(F)cc3)cnn2-c2ccc(F)cc2)CC1", "survival": "-5% (active)"}, {"smiles": "COC(=O)c1cc(NC(=O)Cn2nc(-c3ccccc3)c3c(c2=O)CCCC3)cc(C(=O)OC)c1", "survival": "24% (active)"}, {"smiles": "CCOc1ccc(C(=O)c2cnc3ccc(Cl)cc3c2S(=O)(=O)c2ccc(C)cc2)cc1", "survival": "80% (inactive)"}, {"smiles": "Cc1nc2nc(SCC(=O)NCCc3ccc(Cl)cc3)nn2c(C)c1Cc1c(F)cccc1Cl", "survival": "0% (active)"}]}]}
